# Several values for one entry are separate records, joined by “and”; a condition that tells them apart may be missing. Equal entries are not always repeated. Where a structure was tested more than once in an assay, its records may differ in their call. Activity calls are given as the source filed them. Unless noted, no rule for the calls is given here.
# Tests used:
# [1] = system: Wnt5a (protein binding on small-molecule microarray); assay: small molecules binding Wnt5a protein – biophysical, small-molecule microarray, 635/667 nm fluorescence, primary screen (AID 1142); details: 635 nm fluorescence, higher = more signal;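 also: fluorescence read at 667 nm with signal to noise per printed feature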
# [2] = ATP-based viability of Huh7 replicon cells – cell-based, CellTiter-Glo luminescence, basal, 48 h, cytotoxicity control for HCV replication inhibitor project, primary screen (AID 1143); details: higher = more signal, called active from +8 up or from −8 down;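 also: Huh7 hepatoma cells carrying a hepatitis C replication reporter with no stimulus; test concentration not given here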
# [3] = Pseudomonas biofilm growth suppression – PAO1 strain, BacTiter-Glo luminescence, LB-PBS, primary screen (AID 1144); details: P. aeruginosa PAO1 biofilm, 12 h, higher = more signal
# [4] = basal CRE-LacZ reporter activity in PC12 – cell-based, unstimulated, primary screen (AID 1145); details: no forskolin, luminescence, 4.5 h, higher = more signal, called active from +8 up or from −8 down
# [5] = forskolin-driven CRE-LacZ activity in PC12 – cell-based, CRE-LacZ reporter, forskolin-stimulated, primary screen (AID 1146); details: luminescence, 4.5 h, higher = more signal, called active from +8 up or from −8 down;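 also: PC12 cells with 6xCRE LacZ reporter stimulated by forskolin 10 µM; beta-galactosidase reporter signal reflecting CREB driven transcription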
# [6] = target: Streptavidin (Streptomyces avidinii) (UniProt P22629); assay: compounds binding control protein streptavidin – biophysical, small-molecule microarray, 635/667 nm fluorescence, artefact control for SMM compound annotation, primary screen (AID 1147); details: higher = more signal;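 also: signal reflects streptavidin binding to arrayed compounds as a control protein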
# [7] = probe aInhba binding on compound microarray – biochemical, small-molecule microarray, 635/667 nm fluorescence, primary screen (AID 1148); details: higher = more signal;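 also: score merges 667nm spot fluorescence with signal-to-noise for antibody binding to printed compounds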
# Torsin-1A (Homo sapiens) [8] = target: Torsin-1A (Homo sapiens) (UniProt O14656); assay: TOR1A wild-type binding on microarray – cell lysate, small-molecule microarray, lysate, 635/667 nm, primary screen (AID 1149); details: COS7 hTOR1A-WT lysate, 635 nm fluorescence, higher = more signal
# Torsin-1A (Homo sapiens) [9] = target: Torsin-1A (Homo sapiens) (UniProt O14656); assay: torsin A mutant lysate binding on microarrays – cell lysate, small-molecule microarray, COS7 lysate, 635/667 nm fluorescence, primary screen (AID 1150); details: COS7 hTOR1A mutant lysate, 635 nm fluorescence, higher = more signal;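 also: score pools 667 nm emission and signal to noise measuring lysate protein binding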
# [10] = system: Sonic hedgehog protein (Shh); assay: Sonic hedgehog microarray binding compounds – biochemical, small-molecule microarray, 635/667 nm fluorescence, primary screen (AID 1151); details: 635 nm fluorescence, higher = more signal;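 also: Shh protein binding to compounds spotted on small-molecule microarray slides; score combines spot fluorescence intensity with signal-to-noise across triplicate slides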
# Torsin-1A (Homo sapiens), sequence (O14656 whole entry, looked up): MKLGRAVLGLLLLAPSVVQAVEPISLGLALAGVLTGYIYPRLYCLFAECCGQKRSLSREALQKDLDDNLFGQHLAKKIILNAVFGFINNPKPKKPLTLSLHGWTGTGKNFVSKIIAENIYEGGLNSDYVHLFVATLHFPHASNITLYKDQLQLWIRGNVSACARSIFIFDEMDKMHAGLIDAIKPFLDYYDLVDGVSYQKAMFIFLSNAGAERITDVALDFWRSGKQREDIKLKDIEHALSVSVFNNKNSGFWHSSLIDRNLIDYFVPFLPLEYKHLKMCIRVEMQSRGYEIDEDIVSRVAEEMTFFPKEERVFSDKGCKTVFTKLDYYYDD
# Streptavidin (Streptomyces avidinii), sequence (P22629 whole entry, looked up): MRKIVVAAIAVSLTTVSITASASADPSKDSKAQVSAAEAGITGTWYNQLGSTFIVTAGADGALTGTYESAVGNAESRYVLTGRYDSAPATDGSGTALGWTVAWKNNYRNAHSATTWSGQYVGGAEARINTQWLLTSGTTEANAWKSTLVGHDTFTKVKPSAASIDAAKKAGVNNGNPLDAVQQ
Compound,composite z-score [1],z-score [2],z-score [3],z-score [4],z-score [5],composite z-score [6],composite z-score [7],composite z-score (Torsin-1A (Homo sapiens) [8]),composite z-score (Torsin-1A (Homo sapiens) [9]),composite z-score [10]
C=CCN(Cc1ccccc1)C(=O)C(c1cccs1)N(C(=O)/C=C\C(=O)O)c1ccc(CCO)cc1 (stereo not given),-1.26 and -0.913,0.735 (inactive) and 0.129 (inactive),-0.732 (inactive) and -1.02 (inactive),-0.0778 (inactive) and -0.0656 (inactive),0.0736 (inactive) and -0.183 (inactive),-1.73 and -2.16,-0.135 and -0.346,-2.97 and -2.57,-2.1 and -2.38,-1.14 and -0.843
C=CCN(CCCC)C(=O)C(c1cccs1)N(CCOCCO)C(=O)/C=C\C(=O)O (stereo not given),-0.582 and -0.146,-0.259 (inactive) and -0.0074 (inactive),-0.801 (inactive) and -0.86 (inactive),-0.891 (inactive) and 0.0564 (inactive),-0.43 (inactive) and -0.359 (inactive),-0.915 and -0.578,-0.0313 and -0.0791,-0.289 and 0.536,1.73 and -0.144,-0.127 and -0.197
C[C@@H]1CC[C@H]2C(=O)NC[C@@H](O)CN2[C@H]1c1ccc(Br)cc1,-0.0755 and 0.0111,0.3 (inactive) and 0.139 (inactive),0.721 (inactive) and 0.543 (inactive),0.649 (inactive) and 0.108 (inactive),0.797 (inactive) and 0.187 (inactive),-0.161 and -0.289,-0.0762 and -0.128,0.0335 and 0.266,0.0464 and -0.352,0.264 and -0.0212
C=CCN(CCCCC)C(=O)C1N(c2ccc(CCO)cc2)C(=O)C2C(C(=O)O)C3C=CC21O3 (stereo not given),-0.479 and -0.327,-0.641 (inactive) and -0.552 (inactive),0.839 (inactive) and 0.128 (inactive),-0.48 (inactive) and -0.619 (inactive),0.589 (inactive) and -0.601 (inactive),-1.64 and -1.36,-0.206 and 0.789,-1.94 and -0.448,0.101 and -1.53,-0.568 and 2.02
CCCC[C@@H]1CN2[C@H](c3ccc(Br)cc3)[C@@H](C)CC[C@H]2C(=O)O1,-0.134 and -0.107,-0.394 (inactive) and -0.261 (inactive),-0.379 (inactive) and -0.292 (inactive),-0.343 (inactive) and 0.285 (inactive),0.903 (inactive) and 0.466 (inactive),-0.13 and 0.159,-0.261 and -0.0531,0.0781 and 0.436,0.516 and -0.16,0.11 and 0.152
C=C[C@H](C)[C@H](O)c1ccc(O)c2ccccc12,-0.455 and 0.247,-1.69 (inactive) and 0.651 (inactive),-0.143 (inactive) and -0.287 (inactive),0.833 (inactive) and 1.94 (inactive),1.13 (inactive) and -0.456 (inactive),-0.663 and -0.935,-0.206 and -0.182,-1.49 and -0.75,-0.0641 and 0.204,0.153 and 1.7
COC(=O)[C@@]1(Cc2ccccc2)[C@H]2c3cc(C(=O)N(C)C)n(C[C@H](O)CO)c3C[C@H]2CN1C(=O)c1ccccc1,-0.19 and 0.0986,0.0129 (inactive) and 0.255 (inactive),-0.256 (inactive) and -0.607 (inactive),1.35 (inactive) and 0.204 (inactive),0.756 (inactive) and -0.209 (inactive),-0.0247 and 0.888,-0.0817 and 0.223,-0.593 and 0.132,0.492 and 0.92,-0.39 and -1.19
CCOC(=O)c1ccc(NC(=O)O[C@H]2[C@H](OC(=O)Nc3ccccc3)[C@@H](OC(=O)Nc3ccccc3)[C@@H](OC)O[C@@H]2CO)cc1,0.493 and 0.437,-4.44 (inactive) and -4.14 (inactive),0.0469 (inactive) and -1.32 (inactive),1.55 (inactive) and -0.552 (inactive),-1.38 (inactive) and -1.61 (inactive),1.64 and 0.53,0.333 and 0.0982,1.19 and 0.89,0.556 and 0.56,0.955 and 1.97
C[N+](C)(C)CCCCCCNC(=O)[C@H]1C[C@H]2C(=O)N[C@@H](CCCC[N+](C)(C)C)C(=O)N2[C@H]1c1ccc(O)cc1,0.0916 and 0.169,-2.26 (inactive) and 0.0462 (inactive),-0.978 (inactive) and -0.491 (inactive),-1.22 (inactive) and 0.423 (inactive),0.188 (inactive) and -0.798 (inactive),-0.52 and -0.486,-0.131 and -0.0313,-0.0883 and -0.172,0.0293 and -0.103,1.14 and 1.93
COC(=O)C1=C(C)N(Cc2ccccc2)[C@]23O[C@](C(=O)OC)(C(=O)N2[C@@H]1c1ccccc1)[C@@H](C(=O)OC)[C@H]3C(=O)OC,-0.13 and 0.206,0.36 (inactive) and 0.333 (inactive),-0.754 (inactive) and 0.0472 (inactive),0.745 (inactive) and -0.487 (inactive),-0.998 (inactive) and -0.909 (inactive),-0.895 and -0.188,-0.188 and -0.218,-0.0921 and 0.481,-0.107 and 0.299,-0.652 and 0.611
CCOC(=O)C[C@H]1[C@H](OC(=O)c2ccccc2-c2ccccc2)[C@@H](NC(=O)c2ccccc2)c2cc(OCCCO)ccc2N1C(=O)c1ccc2ccccc2n1,0.103 and 0.147,-0.616 (inactive) and 0.662 (inactive),0.559 (inactive) and 0.171 (inactive),9.27 (active) and -0.23 (inactive),0.158 (inactive) and -0.583 (inactive),-0.0119 and 1.12,0.216 and 0.0047,0.144 and 0.158,0.0956 and 0.344,0.502 and 1.8
C=CCN(C(=O)C(c1cccs1)N(C(=O)/C=C\C(=O)O)C(C)(C)CO)C(C)(C)C (stereo not given),-0.291 and -0.768,-0.261 (inactive) and 0.272 (inactive),-1.52 (inactive) and -1.38 (inactive),-0.887 (inactive) and -0.761 (inactive),-0.706 (inactive) and -0.329 (inactive),-0.689 and -1.22,-0.0581 and -0.0791,-0.331 and -0.511,0.214 and 1.51,-0.645 and -0.105
C=CC[C@@H](O)c1ccc(OCCO)cc1,-0.0578 and -0.579,-0.924 (inactive) and -0.105 (inactive),0.517 (inactive) and -0.242 (inactive),-0.431 (inactive) and 0.772 (inactive),-0.613 (inactive) and -0.949 (inactive),-1.47 and -0.878,-0.259 and -0.153,0.588 and -3.38,0.479 and -2.42,0.0925 and -0.262
O=C1C[C@]2(c3ccc([N+](=O)[O-])cc3)C(=O)N(Cc3ccccc3)c3cc(CO)ccc3[C@H]2N1C1CCCCC1,0.0771 and 0.551,0.282 (inactive) and -5.67 (inactive),-0.19 (inactive) and -0.334 (inactive),-0.348 (inactive) and -0.152 (inactive),1.03 (inactive) and -0.885 (inactive),-0.286 and -0.157,-0.249 and 0.163,0.251 and 0.0218,0.22 and -0.0773,0.837 and 1.22

# From PubChem BioAssay
